# The campaign covered roughly 1,200 compounds. About 210 (18%) were called active. Only a sample is shown. A number with no mark means an inactive call. No stated cut-off is given here; in the data, active means inhibition above about 30%; inactive means the rest.
# Test: fluorescence readout artefact check – biochemical, HTRF, uHTS, artefact control for SUMOylation inhibitor project, confirmation (AID 2069)
# Conditions: HTRF interference counterscreen, at 35 µM, hits give high values
row,SMILES,inhibition
1,CC(=O)C1C(=O)C=C(c2ccco2)CC1c1ccccc1 (centres undefined),0.4%
2,CSc1nnc(SCc2nc3sc(C(=O)O)c(C)c3c(=O)[nH]2)s1,31.2% (active)
3,CC(=O)C1=C(C)OC2(O)c3ccccc3C(=O)C12O (centres undefined),-21.7%
4,CCc1cc2c(=O)c(Oc3ccccc3F)c(C)oc2c(CN(C)C)c1O,62.9% (active)
5,N#CCCN(Cc1cccnc1)C(=S)NC1CC2C=CC1C2 (centres undefined),-9.75%
6,N#Cc1cc2ccc(N3CCOCC3)cc2cc1C#N,9.35%
7,COc1cccc(Cn2cccc(NC(=O)NC3CCCCC3)c2=O)c1,-4.4%
8,COc1ccccc1CCNC(=O)CSc1ccc(-c2ccco2)nn1,14.2%
9,O=C(c1cccn2c(=O)c3cc(Cl)ccc3nc12)N1CCOCC1,44.6% (active)
10,O=C(NCc1ccccc1)Nc1cccn(Cc2ccccc2F)c1=O,-6.7%
11,O=C(Nc1ccc(-n2nncc2-c2ccco2)cc1)c1cc2ccccc2oc1=O,9.4%
12,COc1ccccc1/C=N/Nc1cc(N(C)C)nc(N(C)C)n1,11.9%
13,CCc1ccc2c(c1)C(NC(C)=O)C(=O)N2CCN1CCOCC1 (centres undefined),30.8% (active)
14,Nc1ccc(N2CCCCC2)c2nonc12,-23.7%
15,CN(c1ccccc1)c1cc(=O)[nH]c(=O)[nH]1,0.55%
16,CC1=C(C#N)C(=O)NC(=O)/C1=C\c1ccc(-c2ccc(C)cc2[N+](=O)[O-])o1,-1.55%
17,OC(COc1ccccc1)CSc1ncn[nH]1 (centres undefined),14.6%
18,Cc1cc(=O)n2[nH]c(N)c(N=Nc3ccccc3F)c2n1,-14.7%
19,S=c1[nH]nc(-c2cc(-c3ccccc3)n[nH]2)n1/N=C/c1ccc(Br)s1,-6.25%
20,Cn1cccc1/C=N/NC(=O)c1sc2cc(Cl)ccc2c1Cl,15%

row,SMILES,inhibition
1,[O-]/C(=C(\C(=S)Nc1cccc2ccccc12)[n+]1cccc(CO)c1)c1ccc(Cl)s1,-14.8%
2,CCOCCCNC1=C(Cl)C(=O)c2ccccc2C1=O,-7.4%
3,Nc1c(N2CCCC2)cc(Cl)c2nonc12,22.4%
4,Cc1cc(-c2csc(N)n2)c(C)n1Cc1ccco1,-4.05%
5,COc1ccc(Br)cc1C1CC(=O)N2CN(Cc3ccccc3)CSC2=C1C#N (centres undefined),-9.75%
6,O=C(CNc1cccc2ccccc12)N/N=C/c1ccccn1,17.4%
7,Cc1ccc(Sc2cc(NCCCO)c([N+](=O)[O-])c3nonc23)cc1,0.15%
8,S=c1[nH]nc(-c2ccc(Cl)cc2)n1/N=C/C=C/c1ccco1,-4.3%
9,[O-]/C(=C(\C(=S)Nc1cccc2ccccc12)[n+]1ccccc1)c1ccc(Cl)s1,-8.3%
10,COc1cc(C)c2c(c1C=O)Oc1c(c(C)c(O)c3c1C(O)OC3=O)OC2=O (centres undefined),12.4%
11,Cc1nn(CC(=O)Nc2ccc(C(=O)N(C)C)cc2)c(=O)c2ccccc12,-0.95%
12,O=C(/C=C/c1cccs1)Nc1scc(-c2ccccc2)c1C(=O)O,26.6%
13,O=C(N/N=C/c1cc(Cl)cc([N+](=O)[O-])c1O)c1ccccc1NS(=O)(=O)c1cccs1,39.8% (active)
14,Cc1cc(C)n(Cc2ccc(C(=O)N/N=C/c3ccc(-c4ccc([N+](=O)[O-])cc4)o3)o2)n1,6.7%
15,O=c1c2ccccc2nc2n1CCC2,31.4% (active)
16,O=S(=O)(Nc1cc2nc3ccccc3nc2n1Cc1ccccc1)c1ccc(Cl)cc1,24.5%
17,Cc1ccc(Nc2nc(=O)c3cc([N+](=O)[O-])ccc3s2)cc1,5.9%
18,COc1cccc2c1C(=O)c1ccc3ccccc3c1C2=O,5.5%
19,CCCCn1c(NC(=O)c2ccc(Br)o2)c(S(=O)(=O)c2ccccc2)c2nc3ccccc3nc21,1.65%
20,C/C(=N\OCc1nc2ccccc2c(=O)n1/N=C/c1cc([N+](=O)[O-])ccc1O)c1ccccc1,-16.2%

row,SMILES,inhibition
1,Cc1ccc(NC(=O)c2ccccc2OCC(=O)Nc2cccc(Cl)c2C)nc1,7.7%
2,CCOC(=O)C1CCCN(c2cc(NCCCO)c([N+](=O)[O-])c3nonc23)C1 (centres undefined),-8.1%
3,O=C(/C=C/c1ccco1)NC(=S)NNC(=O)c1ccco1,-18.9%
4,CCC(=O)OCCNc1cc(Sc2nc3ccccc3s2)c2nonc2c1[N+](=O)[O-],1.05%
5,NNC(=O)c1oc2nc(-c3ccco3)cc(-c3ccco3)c2c1N,9.15%
6,Cc1cc(C)cc(Oc2coc3c(CN(C)C)c(O)ccc3c2=O)c1,48.2% (active)
7,COC(=O)c1scc(C)c1NC(=O)C(Cl)c1ccccc1 (centres undefined),0.85%
8,COc1ccc(CC2S/C(=N/N=C/c3ccccc3O)NC2=O)cc1 (centres undefined),65.5% (active)
9,CN(Cc1ccco1)C(=O)c1cc2c(s1)-c1ccc(Cl)cc1S(=O)(=O)C2,-9.15%
10,O=C1OC(Nc2ccc3ncccc3c2)c2ccccc21 (centres undefined),24%
11,O=C1C=C(N(CCO)Cc2ccccc2)c2ccccc2C1=O,50.4% (active)
12,COc1ccc(-c2nc3ccc([N+](=O)[O-])cc3[nH]2)cc1,23.2%
13,CC1=CC2(O)OCCN(CCO)C2=CC1=O (centres undefined),4.6%
14,O=C(N/N=C/c1ccc(O)cc1O)C(=O)N/N=C/c1ccc(O)cc1O,63.6% (active)
15,CCN(CC)S(=O)(=O)c1cc(C)ccc1SC,-1.75%
16,S=c1[nH]nc(-c2ccncc2)n1/N=C/c1cn(-c2ccccc2)nc1-c1ccc(Cl)cc1,-1.35%
17,c1ccc2c3c(cc(N4CCOCC4)c2c1)OC1(N2CCOCC2)CCCCC1O3 (centres undefined),16%
18,COc1ccccc1Oc1c(C)oc2cc(OC(=O)c3ccco3)ccc2c1=O,36.7% (active)
19,CC1N(C)c2cccc3cccc(c23)N1C,-9.25%

# Reference: PubChem BioAssay AID2069 (Sanford-Burnham Center for Chemical Genomics, 2009)
